# Earlier results in PubChem BioAssay AID977608.
# Screen size: about 4,300 compounds; about 4,300 (100%) were called active. No cut-off is given here; in the data, nearly all actives have IC50 up to about 1400 µM. The set was probably picked from earlier hits. The list shows a part of the results.
# Assay: protein-ligand inhibition affinities from structures – PDB-derived complexes (AID 977608)
smiles,measurement,setting,value
Cn1ncnc1[C@H]1c2n[nH]c(=O)c3cc(F)cc(c23)N[C@@H]1c1ccc(F)cc1,IC50,"literature IC50, protein: Poly [ADP-ribose] polymerase 1 PARP1, PDB entry 4pjt",0.00057 µM (active)
Nc1nc(Nc2cccc(S(N)(=O)=O)c2)sc1C(=O)c1ccccc1,IC50,"literature IC50, protein: Cyclin-dependent kinase 2, PDB entry 3rni",6.7 µM (active)
NC(=O)c1sc(Nc2ccccc2)nc1N,IC50,"literature IC50, protein: Cyclin-dependent kinase 2, PDB entry 3rzb",100 µM (active)
CS(=O)(=O)c1ccc(C(=O)Nc2cccc(-c3cn4ccnc4c(Nc4ccc(C(=O)N5CCOCC5)cc4)n3)c2)cc1,IC50,"literature IC50, protein: Tyrosine-protein kinase BTK, PDB entry 4ot6",1.2 µM (active)
O=C(Nc1ccc2[nH]nc(-c3ccncc3)c2c1)[C@@H]1CCN(CC(=O)N2CCN(c3ccc(-c4ncccn4)cc3)CC2)C1,IC50,"literature IC50, protein: Haspin, PDB entry 4qtc",0.398 µM (active)
same,IC50,"literature IC50, protein: Mitogen-activated protein kinase 8 JNK1, PDB entry 4qtd",1.08 µM (active)
O=C1NC(=Nc2ccccc2)N=C1Cc1ccc2c(c1)OCO2,IC50,"literature IC50, protein: Serine/threonine-protein kinase pim-1, PDB entry 4gw8",0.88 µM (active)
C/C=C\CCC[C@H](C(=O)N1CCC[C@H]1C(=O)OC)N(C)C(=O)[C@H](C)NC(=O)[C@H](CC(C)C)NC(=O)C[C@H](O)[C@H](Cc1ccccc1)NC(=O)c1cc(NS(C)(=O)=O)cc(C(=O)N[C@H](C)c2ccccc2)c1,IC50,"literature IC50, protein: Beta-secretase 1 (K75A,E77A mutation), PDB entry 4dvf",0.128 µM (active)
O=C(O)c1cc2ccccc2o1,IC50,"literature IC50, protein: Adenylate cyclase type 10 hsolAC, PDB entry 4oyp",1000 µM (active)
CCc1nc(N)nc(N)c1-c1ccc2c(c1)N(CCNC(C)=O)C(=O)C(C)(C)O2,IC50,"literature IC50, protein: human Renin, PDB entry 2g1r",0.02 µM (active)
C[C@H](N[C@@H](CCc1ccccc1)C(=O)O)C(=O)N1CC=C[C@H]1C(=O)O,IC50,"literature IC50, protein: HUMAN TESTICULAR ANGIOTENSIN I-CONVERTING ENZYME, PDB entry 1uze",0.00127 µM (active)
NC[C@@](O)(c1ccc(Cl)cc1)c1ccc(-c2cn[nH]c2)cc1,IC50,"literature IC50, protein: CAMP-DEPENDENT PROTEIN KINASE CATALYTIC SUBUNIT ALPHA, PDB entry 4axa",0.01 µM (active)
NC1NC(=O)c2[nH]cnc2N1 (stereo not given),IC50,"literature IC50, protein: human Purine nucleoside phosphorylase, PDB entry 1v2h",5 µM (active)
CO[C@@H]([C@@H]1OC(C(=O)O)=C[C@H](NC(N)N)[C@H]1NC(C)=O)[C@H](O)CO,IC50,"literature IC50, protein: Neuraminidase, PDB entry 4hzw",0.00131 µM (active)
CO[C@@H]([C@@H]1O[C@H](C(=O)O)C[C@H](NC(N)N)[C@H]1NC(C)=O)[C@H](O)CO,IC50,"literature IC50, protein: Neuraminidase, PDB entry 4mwu",0.00324 µM (active)
same,IC50,"literature IC50, protein: Neuraminidase, PDB entry 4mwy",0.0896 µM (active)
CC(=O)N[C@H]1[C@H]([C@H](O)[C@H](O)CO)O[C@@H](C(=O)O)C[C@@H]1NC(N)N,IC50,"literature IC50, protein: Neuraminidase, PDB entry 4mwr",0.00041 µM (active)
same,IC50,"literature IC50, protein: Neuraminidase, PDB entry 4mwx",0.0757 µM (active)
CC(C)[C@H](NC(=O)CCc1ccccc1)[P+](O)(O)C[C@@H](CCCCCN)C(=O)O,IC50,"literature IC50, protein: Carboxypeptidase B, PDB entry 3wc7",0.0055 µM (active)
Nc1c2ncn3c2nc[n+]1[C@@H]1C[C@H](CO[P+](O)(O)O[P+](O)(O)OC[C@H]2O[C@@H]3[C@H](O)[C@@H]2O)[C@@H](O)[C@H]1O,IC50,"literature IC50, protein: ADP-ribosyl cyclase 1, PDB entry 3u4i",129 µM (active)
Nc1[nH]c2c(=O)n3cnc2[n+]1[C@@H]1O[C@H](CO[P+](O)(O)O[P+](O)(O)OC[C@H]2O[C@@H]3[C@H](O)[C@@H]2O)[C@@H](O)[C@H]1O,IC50,"literature IC50, protein: ADP-ribosyl cyclase 1, PDB entry 3u4h",56 µM (active)
C/C(=C\CO[P+](O)(O)O[P+](O)(O)O)CS,IC50,"literature IC50, protein: 4-hydroxy-3-methylbut-2-enyl diphosphate reductase, PDB entry 4h4e",0.21 µM (active)
C/C(=C\CO[P+](O)(O)O[P+](O)(O)O)CN,IC50,"literature IC50, protein: 4-hydroxy-3-methylbut-2-enyl diphosphate reductase, PDB entry 4h4d",0.15 µM (active)
C[C@]1(c2cc(NC(=O)c3ccc(C#N)cn3)ccc2F)NC(N)O[C@H](C(F)(F)F)[C@@H]1F (stereo not given in full),IC50,"literature IC50, protein: Beta-secretase 1, PDB entry 4j1k",0.013 µM (active)
C[C@]1(c2cc(NC(=O)c3ccc(C#N)cn3)ccc2F)NC(N)O[C@@H](C(F)(F)F)[C@@H]1F (stereo not given in full),IC50,"literature IC50, protein: Beta-secretase 1, PDB entry 4j1i",0.04 µM (active)
O=C(CCc1cc(C(=O)c2cccc(F)c2)c[nH]1)C[C@@H](O)C(=O)O,IC50,"literature IC50, protein: DNA nucleotidylexotransferase, Tdt core, PDB entry 4iqt",0.78 µM (active)
CC(=O)O[C@]1(C(C)=O)CC[C@H]2[C@@H]3CCC4=CC(=O)CCC4=C3[C@@H](c3ccc(N(C)C)cc3)C[C@@]21C,IC50,"literature IC50, protein: Progesterone receptor, PDB entry 4oar",3.8e-05 µM (active)
CC(C)C1=CC2=CC(=O)[C@H]3C(C)(C)CCC[C@]3(C)C2=C(O)C1=O,IC50,"literature IC50, protein: Farnesyl pyrophosphate synthase HsFPPS-11, PDB entry 4p0x",1.2 µM (active)
O=C1N=CN2NC(Sc3ccc(F)cc3F)=CC=C2C1c1c(Cl)cccc1Cl (stereo not given),IC50,"literature IC50, protein: human p38 kinase, Mitogen-activated protein kinase 14, MAPK14, PDB entry 3fc1",0.01 µM (active)
CCCNc1nc(N)c(C(O)c2cccnc2)s1 (stereo not given),IC50,"literature IC50, protein: Cyclin-dependent kinase 2, PDB entry 3qtq",3.1 µM (active)
CCCNc1nc(N)c(C(O)c2cccc([N+](=O)[O-])c2)s1 (stereo not given),IC50,"literature IC50, protein: Cyclin-dependent kinase 2, PDB entry 3r8v",2.9 µM (active)
CCCNc1nc(N)c(C(O)c2ccccn2)s1 (stereo not given),IC50,"literature IC50, protein: Cyclin-dependent kinase 2, PDB entry 3s0o",33 µM (active)
CC(C)Nc1nc(N)c(C(O)c2cccnc2)s1 (stereo not given),IC50,"literature IC50, protein: Cyclin-dependent kinase 2, PDB entry 3rk9",0.52 µM (active)
CCCNc1nc(N)c(C(O)c2ccc3ccccc3c2)s1 (stereo not given),IC50,"literature IC50, protein: Cyclin-dependent kinase 2, PDB entry 3r8u",5 µM (active)
CCCNc1nc(N)c(C(O)c2ccncc2)s1 (stereo not given),IC50,"literature IC50, protein: Cyclin-dependent kinase 2, PDB entry 3r8z",49 µM (active)
COc1cc2nccc(Oc3ccc4oc(Nc5ccc(Cl)cc5)nc4c3)c2cc1OC,IC50,"literature IC50, protein: ALK tyrosine kinase receptor (C1097S, R1275Q mutation), PDB entry 4fny",0.016 µM (active)
CC(=O)Nc1cccc(-c2ccn([C@@H](Cc3cc[n+]([O-])cc3)c3ccc(OC(F)F)c(OCC4CC4)c3)n2)c1,IC50,"literature IC50, protein: cAMP-specific 3',5'-cyclic phosphodiesterase 4D, PDB entry 3v9b",0.0005 µM (active)
CN1C2=C(NC[C@@H]1CNc1ccc(C(=O)N[C@@H](CCC(=O)N[C@@H](CCC(=O)O)C(=O)O)C(=O)O)cc1)NC(N)=NC2O (stereo not given in full),IC50,"literature IC50, protein: Cyclic AMP-GMP synthase DncV (deletion mutant D-loop), PDB entry 4u0n",1.69 µM (active)
CN1C2C(=NC[C@@H]1CNc1ccc(C(=O)N[C@@H](CCC(=O)N[C@@H](CCC(=O)O)C(=O)O)C(=O)O)cc1)NC(N)=NC2O (stereo not given in full),IC50,"literature IC50, protein: Cyclic AMP-GMP synthase DncV (D193N mutant), PDB entry 4u0m",1.69 µM (active)
same,IC50,"literature IC50, protein: Cyclic AMP-GMP synthase DncV, PDB entry 4u03",1.69 µM (active)
